The source of these data is PubChem BioAssay (NCI).

Several values for one entry are separate records, joined by “and”; a condition that tells them apart may be missing. Identical values can stand only once. This is part of a sample that, as a whole, favours compounds with a hit. Of some 79,000 tested, about 15% had one in any assay. Activity calls are given as the source filed them. Rule as the data show it: active = growth inhibition above about 70%; inactive = the rest.

The experiment can be described thus: NCI Yeast Anticancer Drug Screen. Data for the cln2 rad14 strain (AID 165).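 Also: 0% = growth equal to vehicle treated cultures.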 Particulars: S. cerevisiae cln2 rad14 strain, at 50.0 µM, stronger effect = higher value. In short, it runs like this:
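Strain: cln2 rad14 yeast, altered in cell cycle control and DNA damage repair. Read-out: growth inhibition vs vehicle.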
For `O=C(Cc1ccccc1)Oc1ccc2c(-c3ccccc3)c(C(=O)Nc3ccc(Cl)cc3)c(=O)oc2c1`, the growth inhibition was 2.6% (inactive).

`Cc1ccc(CCl)c(C)c1`: the growth inhibition was -39% (inactive).

As for `COC1C(=[N+]=[N-])C(=O)NC(=O)N1C` (stereo not given), the growth inhibition is -7.65% (inactive).

For `O=C(O)CC(=O)O.[Ti].[c-]1[c-][c-][cH-][c-]1.[c-]1[c-][c-][cH-][c-]1`, the growth inhibition is -51.6% (inactive).

With `CCOc1ccc(Nc2nc(=O)[nH]c3ccccc23)cc1CN(CCCl)CCCl`, the growth inhibition is -19.4% (inactive).

Turning to `CCC[C@H]1CCCCN1`, the growth inhibition is 18.9% (inactive).

Regarding `CN(C)CCNC(=O)c1cccc(COC(=O)Nc2ccc(N(CCCl)CCCl)cc2)c1[N+](=O)[O-]`, the growth inhibition was -49.8% (inactive).

Regarding `CCOC(=O)/C=C1\Nc2ccccc2C(c2ccccc2)=NC1OC(C)=O` (stereo not given), the growth inhibition is 23.6% (inactive).

In the case of `O=C1NC(=O)C(CC(C(=O)C(=O)Nc2ccccc2Cl)C(=O)c2ccc3ccccc3c2)C(=O)N1` (stereo not given), the growth inhibition is -32.8% (inactive).

With `NC(=O)OCCc1c2ccccc2nc2ccccc12`, the growth inhibition was 2.6% (inactive) and 42.4% (inactive).

Consider `CNC(=O)Oc1ccc2c(C)cc(=O)oc2c1`, for which the growth inhibition is -27% (inactive).

Turning to `COc1cc2c(c(OC)c1OC)-c1ccc(O)cc1C(NC(C)=O)CC2` (stereo not given), the growth inhibition was 17.4% (inactive).

For the compound `CC(CN1CCCCCC1)C(C#N)(c1ccccc1)c1ccccc1` (stereo not given), the growth inhibition was 49.5% (inactive).

On to `O=C1C=CC(=O)c2c(O)cccc21`, for which the growth inhibition is 15.4% (inactive).

For the compound `CC(=O)C1C(c2ccccc2)C2(C)OC(=O)C(C#N)C12C` (stereo not given), the growth inhibition is 32.3% (inactive).

For `O=C(O)c1ccccc1.O=C(O)c1ccccc1.O=C(O)c1ccccc1.O=C(O)c1ccccc1.[Cu].[Cu]`, the growth inhibition was 3.85% (inactive).

Take `NC(CCOCCP(=O)(O)O)C(=O)O` (stereo not given): the growth inhibition is -8% (inactive).

As for `C=C(C)C1C2CC3(C)C4(CO4)C4OC4C3(O)C1C(=O)O2` (stereo not given), the growth inhibition is 4.2% (inactive).

`COc1ccc(CCN(C)Cc2cccc(OC)c2OC)cc1OC`: the growth inhibition was -0.95% (inactive).

Take `O=C(Nc1cccc(Cl)c1)OCC(Cl)(Cl)Cl`: the growth inhibition was 99.8% (active).

Consider `CCCCC(CC)COP(OCC(CC)CCCC)OCC(CC)CCCC.[Cl][Sn][Cl]` (stereo not given), for which the growth inhibition was -10.4% (inactive).

In the case of `CC1=C[C@H]2[C@@]3(O)[C@H](C)C[C@]4(OC(=O)C(C)C)[C@H]([C@@H]3C=C(CO)C[C@]2(O)C1=O)C4(C)C`, the growth inhibition was 3.9% (inactive).

For the compound `CCN(CCCl)CCCCCNc1c2ccccc2nc2ccc(OC)cc12`, the growth inhibition was 84.3% (active).

Consider `CC12CCC3C(CCC4(O)C=CCCC34C=O)C1(O)CC(O)C2c1ccc(=O)oc1` (stereo not given), for which the growth inhibition is -15.8% (inactive).

With `CN(C)CCNC(=O)c1cc(COC(=O)N(CCCl)CCCl)ccc1[N+](=O)[O-]`, the growth inhibition is 28.1% (inactive).

In the case of `COc1ccc2c3c1OC1C(C)(O)C(O)CC4C(C2)N(C)CCC341` (stereo not given), the growth inhibition is 9.3% (inactive).

On to `O=P(c1ccccc1)(c1ccccc1)c1ccccc1.O=P(c1ccccc1)(c1ccccc1)c1ccccc1.O=P(c1ccccc1)(c1ccccc1)c1ccccc1.O=P(c1ccccc1)(c1ccccc1)c1ccccc1.[Co+2].[O-][Cl+3]([O-])([O-])O`, for which the growth inhibition was 20.9% (inactive).

For the compound `CCSCCC(N)C(=O)O` (stereo not given), the growth inhibition was -70.4% (inactive) and -32.9% (inactive).

Regarding `OCC(O)C(O)CO` (stereo not given), the growth inhibition was -61.8% (inactive) and 20.8% (inactive).

Take `c1ccc(CCN2CCOCC2)nc1`: the growth inhibition was 52% (inactive).

`COP(=O)(OC)/C(=C/c1c[nH]c2ccccc12)C(=O)O`: the growth inhibition was -34.9% (inactive).

With `CCC(C)C1NC(=O)C2CCCN2C(=O)C(CC2CO2)OC(=O)CCNC(=O)C(C)N(C)C(=O)C(C(C)C)N(C)C1=O` (stereo not given), the growth inhibition was 31.6% (inactive).

`[C-]#[O+].[C-]#[O+].[C-]#[O+].[Ni].c1ccc([PH+](CC[PH+](c2ccccc2)c2ccccc2)CC[PH+](c2ccccc2)c2ccccc2)cc1`: the growth inhibition is 32.8% (inactive).

Regarding `CC(=O)c1ccc([As](=O)(O)O)cc1`, the growth inhibition is -21.4% (inactive).

Take `COc1cccc(C=C(C#N)C#N)c1OC`: the growth inhibition is 5.05% (inactive).

As to `CCC1C2CC3C4N(C)c5ccccc5C45CC(C2C5O)N3C1O` (stereo not given), the growth inhibition is -17.9% (inactive) and -3.4% (inactive) and -0.6% (inactive).

As for `O=C1NC(=S)NC(=O)C1=Cc1cccc2cc3ccccc3cc12`, the growth inhibition was 93.3% (active).

On to `COC(=O)C(CC(=O)N[N+](=O)[O-])NC(=O)C(CSC(c1ccccc1)(c1ccccc1)c1ccccc1)NC(=O)OCc1ccccc1` (stereo not given), for which the growth inhibition was -15.1% (inactive).

Take `O=C(O)C(O)(c1ccccc1)C1CCCCC1` (stereo not given): the growth inhibition was 18.6% (inactive) and -7.65% (inactive).

Take `CC(C)[N+](C)(CCC(C(=O)N(C)C)(c1ccccc1)c1ccccc1)C(C)C`: the growth inhibition is 13.3% (inactive).
